Sampled rows, rich in hits. Any-hit rate of the full collection: about 4.9%.
PP1 counter = PP1-alpha (human) inhibition in PP5 counter-screen; actives 0.9% (n = 320,000); AID 2235; inhibition, % at 6.7 µM; P62136; purified PP1alpha, OMFP fluorescence;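 active means inhibition above the mean inhibition of all tested compounds plus 3 SD, computed separately for each screening campaign, cut at about 15% in these data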
CSC inhib = blocks cancer stem cells; cancer stem cell-like cells viability, luminescence; inhibition, % at 7.5 µM; actives 1.1% (n = 300,000); in the data active means inhibition above about 75%; tested in HMLE shEcad cells
Beta cell apopt = beta cell apoptosis inhibition | AID 435005 | actives 0.8% (n = 300,000) | protection from apoptosis, % (concentration not given with the values) | INS-1E cytokine-induced death, ATP luminescence, 48 h; percent of positive-control rescue, neutral wells zero;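 active means Every replicate reaches about 75%, or at least half do and their mean reaches it too, limit read from the data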;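 further: 0% = cytokine-treated negative control wells and 100% = positive control rescue; higher means more ATP so stronger rescue from cytokine killing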
PP5 inh = blocks human protein phosphatase 5 activity; purified PP5c, OMFP substrate fluorescence; inhibition, % at 6.7 µM; actives 0.18% (n = 320,000);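 active means inhibition above the campaign's mean inhibition across all tested compounds plus 3 SD, cut at about 9.5% in these data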;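 further: 0% = DMSO only and 100% = 100 µM cantharidin control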
Calb FLC = C. albicans growth modulation with fluconazole | C. albicans CaCi-2 (fluconazole-resistant clinical isolate) + fluconazole, Alamar Blue growth, 48 h | growth inhibition, % (no concentration beside the values) | actives 0.57% (n = 300,000);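 active means growth inhibition above about 58% in most replicates, limit read from the data, passing the limit was not always enough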;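 further: all wells also contain fluconazole at 8 µg/ml as a sub-toxic cotreatment; 0% = median of DMSO wells and 100% = median of geldanamycin control wells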
Mdm2-MdmX inh = disrupts the human Mdm2-MdmX interaction; O15151+Q00987; SaOS-2 split-luciferase Mdm2/MdmX complementation, luminescence; inhibition, % at 8 µM; actives 3% (n = 330,000); AID 485346;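 active means inhibition of at least 50% at 8 µM in the primary screen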
Mdm2 MdmX conf = confirmation of human Mdm2/MdmX interaction inhibitors; shares compounds with Mdm2-MdmX inh; inhibition, % at 8 µM; Mdm2-MdmX binding, luminescent assay; actives 55% (n = 10,000); in the data active means inhibition above about 40%
Full FLuc ctr = full-length luciferase inhibition in Mdm2/MdmX counter-screen; shares compounds with Mdm2-MdmX inh; SaOS-2 full-length luciferase counterscreen, luminescence; inhibition, % at 8 µM; actives 77% (n = 6,200); AID 504607;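 active means mean inhibition at 8 µM reaching about 37%, which flags the compound as non-specific, limit read from the data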;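 further: p53-null SaOS-2 cells with luciferase driven by a doxycycline-inducible promoter; compound on cells about two nights before reading with doxycycline added after day one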
* = called active by the depositor; u = inconclusive; x = not tested or not shown.

SMILES	PP1 counter	CSC inhib	Beta cell apopt	PP5 inh	Calb FLC	Mdm2-MdmX inh	Mdm2 MdmX conf	Full FLuc ctr
CCOc1ccccc1NC(=O)CCSc1nc2n[nH]c(C)c2c(=N)n1-c1ccccc1Cl	7	13	9	1	1	28	x	x
Cc1cc(NC(=O)NN2CCOCC2)nn1-c1c(Cl)cccc1Cl	0	-11	x	3	-2	23	x	x
CC(=O)NC(c1cc(Cl)c2cccnc2c1O)C(C)C (stereo not drawn)	1	42	103*	2	x	66*	43*	37*
Cc1[nH]n(C(N)=S)c(=O)c1N=Nc1cccc([N+](=O)[O-])c1C	0	6	21	3	-15	-38	x	x
COc1ccc(N2CCN(S(=O)(=O)c3c(C(=O)N4CCOCC4)c(C)n(C)c3C)CC2)cc1	-3	0	-2	-3	-10	2	x	x
O=C(c1ccc(S(=O)(=O)c2ccc(F)cc2)c([N+](=O)[O-])c1)N1CCCCCC1	0	33	41	0	7	56*	31	30
Cc1oc2c(Cl)c(Cl)c(O)c(CN(C)C)c2c1C(=O)c1ccc(Cl)cc1	x	-19	-7	x	9	59*	66*	27
C/C(=N\NC(=O)CSc1nc(C)cc(C)n1)c1ccc([N+](=O)[O-])cc1	-4	-15	-2	0	-23	6	x	x
Clc1ccc(-c2csc3ncnc(NCCN4CCOCC4)c23)cc1	0	13	0	-1	-5	45	x	x
CCCCC1CCC(C(=O)N(CC(C)C)c2c(N)n(Cc3ccccc3)c(=O)[nH]c2=O)CC1 (stereo not drawn)	-2	91*	85*	2	x	97*	29	x
CCNC(=O)C(=O)Nc1ccc2c(c1)N(S(=O)(=O)c1cccs1)CCC2	-3	x	-1	2	5	23	x	x
COC(=O)N1C(=O)[C@@](c2ccccc2)(C2CCCC2)N1C(=O)OC	1	22	1	2	3	74*	35	x
CCCCN(C(=O)C1CCCC1)c1c(N)n(Cc2ccccc2)c(=O)[nH]c1=O	x	14	-4	x	x	23	x	x
Cc1cccc2c(C(=O)N3CCN(c4ccccc4)CC3)cc(-c3ccncc3)nc12	11	58	10	4	34	57*	75*	69*
COc1ccc(OC)c(NC(=O)C(=O)N/N=C(\C)CC(=O)Nc2ccc(Cl)cn2)c1	-3	-19	-3	0	-1	25	x	x
O=C(CSc1nc(Nc2ccccc2)nc(N2CCOCC2)n1)Nc1ccccc1Cl	-4	26	14	1	-4	75*	25	x
CCn1c(=N)n(CC(=O)c2cccc([N+](=O)[O-])c2)c2ccccc21	-2	-7	0	2	46	-17	x	x
CCS(=O)(=O)N1CCC(NC(=O)C(Cc2ccc(OC)c(OC)c2)NC(C)=O)CC1 (stereo not drawn)	-2	2	1	3	7	8	x	x
CCOc1ccccc1N(CC(=O)N1CCOCC1)S(=O)(=O)c1ccc(SC)cc1	x	x	x	x	-1	x	x	x
COc1ccc(Nc2nc(Nc3ccc(OC)cc3)nc(SC3=NCCS3)n2)cc1	-1	-19	4	4	9	74*	-8	x
CC(C)c1nnc(NC(=O)c2nc(S(=O)(=O)Cc3ccc(F)cc3)ncc2Cl)s1	6	106*	-22	1	-4	100*	57*	52*
COc1ccc(COC(=O)c2ccc(Cl)c(S(=O)(=O)N3CC(C)OC(C)C3)c2)cc1 (stereo not drawn)	-4	-3	x	4	-9	9	x	x
Cc1c(Cc2ccc3c(c2)OCO3)sc(NC(=O)c2ccc3ccccc3c2)c1C(N)=O	-2	30	27	-1	9	80*	-11	x
CCOc1ccc(C(=O)N/N=C(\c2ccccc2)c2ccccn2)cc1	1	61	97*	1	42	71*	87*	30
Cc1cc(N2CCCCC2)n2ncc(-c3ccccc3)c2n1	0	23	-1	2	5	40	x	x
SMILES	PP1 counter	CSC inhib	Beta cell apopt	PP5 inh	Calb FLC	Mdm2-MdmX inh	Mdm2 MdmX conf	Full FLuc ctr
O=C(CCl)Nc1cc2[nH]c(=O)[nH]c2cc1Br	-1	20	-2	1	-5	94*	74*	60*
Cc1nc(N/N=C/c2ccc(O)cc2)c2cnn(-c3ccccc3)c2n1	0	-7	1	4	58	59*	-3	x
C/C(CCc1ccccc1)=N\NC(=O)CC(=O)NCCc1ccccc1	0	-10	-12	3	6	6	x	x
COc1ccc(-c2ccc(OC)c([C@H]3[C@H]4C=CC[C@@H](C)[C@@H]4C(=O)N3Cc3ccccc3)c2)cc1OC	-5	61	16	2	1	58*	-10	x
S=C(NNc1ccnc2cc(Cl)ccc12)Nc1ccc(Cl)cc1Cl	4	28	15	5	19	92*	31	49*
CC1(C)C[C@@H](O)CC2(C1)C[C@]1(C)CC(O)[C@H]2C(C)(C)C1 (stereo partly drawn)	-5	-11	x	-2	9	6	x	x
CN(C)C(=O)c1ccc2c(c1[N+](=O)[O-])C(=O)c1ccccc1C2=O	2	5	29	1	-3	14	x	x
Cc1c(O)ccc2c(-c3ccccc3)cc(=O)oc12	-3	16	5	-2	26	33	x	x
COc1ccc(OC)c(C(=O)c2ccc(C(=O)Nc3ccc(NC(C)=O)cc3)cc2)c1	-2	14	-2	5	2	74*	29	x
CC(=O)OC[C@H]1O[C@@H](n2ncc(=O)[nH]c2=O)[C@H](OC(C)=O)[C@@H]1OC(C)=O	-3	22	-3	0	x	80*	59*	32
Cn1c(=O)[nH]c(=O)c2c1nc([N+](=O)[O-])n2Cc1ccccc1	1	49	98*	4	36	96*	79*	56*
C=C1CCC[C@]2(C)C[C@H]3OC(=O)C(CN4CCCCC4CO)[C@H]3CC12 (stereo partly drawn)	-1	33	-82	0	1	66*	55*	38*
O=C(CSc1ccc(Cl)cc1)NC1CCCc2ccccc21 (stereo not drawn)	1	-1	5	2	-5	22	x	x
Cc1ccccc1C(=O)c1cccn1CC(=O)NCCN1CCN(c2cccc(C)c2C)CC1	6	22	11	4	33	79*	48*	59*
O=C(CSc1n[nH]c(=O)n1C1CC1)NCc1ccccc1Cl	-1	0	-2	1	u	-7	x	x
COc1ccc(C)c2sc(NC(=O)CCS(=O)(=O)c3ccccc3)nc12	1	0	4	4	u	77*	69*	45*

Source: PubChem (several laboratories)
